High-throughput results: PubChem, The Scripps Research Institute Molecular Screening Center
GPR151 activ: activates the human receptor GPR151; AID 1508602; PathHunter beta-arrestin GPR151 cells, luminescence; Q8TDV0; hit rate 1% among 650,000; activation, % at 11.2 µM; in the data active means activation above about 4.9%;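 further: 0% = median of compound wells and 100% = cells with positive control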
MITF inh: blocks human microphthalmia-associated transcription factor; AlphaScreen MITF homodimerization, bead proximity signal; inhibition, % at 2.6 µM; hit rate 0.91% among 650,000; AID 1259374; in the data active means inhibition above about 50%;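 further: 0% = vehicle wells with protein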
TEAD-YAP block: TEAD-YAP interaction inhibition; HEK-TIYL cells, TEAD-Gal4/YAP UAS-luciferase luminescence; AID 1259422; inhibition, % at 9.12 µM; hit rate 1.4% among 640,000; in the data active means inhibition above about 32%;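 further: 0% = median of test compound wells and 100% = reference inhibitor wells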
FBW7 activator: activators of human E3 ligase FBW7; Q969H0; AlphaScreen FBW7–phospho-cyclin E peptide binding, activator screen; normalized activity (activation), % at 26.1 µM; hit rate 0.13% among 650,000; AID 1259310; in the data active means normalized activity above about 1.9%;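 further: purified mutant Fbw7 with reduced substrate affinity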
Target sequence (Q969H0 whole entry, looked up): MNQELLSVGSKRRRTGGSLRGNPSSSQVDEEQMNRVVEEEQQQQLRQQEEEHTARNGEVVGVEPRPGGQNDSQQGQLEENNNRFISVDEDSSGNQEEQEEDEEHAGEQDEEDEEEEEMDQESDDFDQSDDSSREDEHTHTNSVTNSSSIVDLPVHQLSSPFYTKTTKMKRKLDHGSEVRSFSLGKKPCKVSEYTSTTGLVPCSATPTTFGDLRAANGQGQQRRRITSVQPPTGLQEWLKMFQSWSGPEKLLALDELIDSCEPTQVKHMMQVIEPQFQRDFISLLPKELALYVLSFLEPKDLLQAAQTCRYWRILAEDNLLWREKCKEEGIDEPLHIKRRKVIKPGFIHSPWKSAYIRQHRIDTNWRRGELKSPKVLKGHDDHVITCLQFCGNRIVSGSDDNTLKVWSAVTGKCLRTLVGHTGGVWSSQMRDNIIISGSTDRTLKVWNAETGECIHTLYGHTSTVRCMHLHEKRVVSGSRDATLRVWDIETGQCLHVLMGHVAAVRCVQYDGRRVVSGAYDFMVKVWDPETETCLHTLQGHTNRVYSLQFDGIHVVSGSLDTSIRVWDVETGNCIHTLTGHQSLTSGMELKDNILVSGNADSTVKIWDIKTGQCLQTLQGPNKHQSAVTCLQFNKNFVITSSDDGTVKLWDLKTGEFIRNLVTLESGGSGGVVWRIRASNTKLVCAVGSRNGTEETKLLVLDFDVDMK
GPR151 confirm: confirmation of human GPR151 activators; shares compounds with GPR151 activ; GPR151 PathHunter beta-arrestin cells, luminescence, 90 min; % of EA-reagent control over plate median; activation, % at 11.2 µM; 6,700 tested, under 10 active;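 active means mean percent activation across replicates above the confirmation screen cutoff of 4.91%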
GPR119 counter: GPR119 activation, counter-screen for GPR151 activators | shares compounds with GPR151 activ | GPR119 PathHunter beta-arrestin cells, luminescence, 90 min; 0 = compound-well median, 100 = enzyme-acceptor control | activation, % at 11.2 µM | hit rate 0.3% among 6,700;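 active means mean percent activation in the counterscreen above 29.09%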;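 further: counterscreen on off-target GPR119 to flag nonselective hits from the GPR151 activator screen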
Starred values were filed as active, the others as inactive; . = no result given. An excerpt weighted towards active compounds, which were near 3.5% of everything screened.

SMILES	GPR151 activ	MITF inh	TEAD-YAP block	FBW7 activator	GPR151 confirm	GPR119 counter
Cc1ccccc1-c1nnc(CN2CCCC2)o1	1	-15	-29	0	.	.
O=C1Nc2ccccc2NC(=O)C2C3c4ccccc4C(c4ccccc43)C12 (stereo not drawn)	1	-8	17	0	.	.
Cc1cccc(NC(=O)c2ccc(NCCc3ccccc3)c([N+](=O)[O-])c2)c1	6.6*	10	6	0	-1	-4
O=C(CSc1ccc(Cl)cc1)N=C1NC(=O)CS1	0	-16	9	0	.	.
CC(C(=O)NC1CCCC1)N1Cc2ccccc2C1=O (stereo not drawn)	0	-2	3	0	.	.
COc1ccc(/C=N/Nc2ccc3ccccc3n2)cc1	-1	-5	-39	0	.	.
O=C(c1ccccc1[N+](=O)[O-])N(Cc1cccnc1)c1nc2ccc(F)cc2s1	-1	-7	-4	0	.	.
CCn1ccnc1CN1CCN(Cc2ccc(C)cc2)C(CCO)C1 (stereo not drawn)	3	21	1	0	.	.
COc1ccc(-n2nc(C(=O)NCC(=O)NCCCN3CCN(c4cccc(Cl)c4)CC3)c3ccccc3c2=O)cc1OC	4.9*	20	17	0	0	0
CCn1c(SCC(=O)c2ccccc2)nc2c(c1=O)SC(C)C2 (stereo not drawn)	5.3*	7	10	0	0	5
Cc1cc(C)cc(CN2CCN(c3ccc4c(c3)OCO4)C2=O)c1	-1	13	-10	0	.	.
COc1ccc(/C=N/NC(=O)c2ccc[n+]([O-])c2)cc1O	1	1	7	0	.	.
Cn1c(=O)c2c(nc(N3CCCCCC3)n2CCc2ccccc2)n(C)c1=O	5.0*	-11	-7	0	2	8
Cc1ccc(C2=N/C(=C\c3coc4ccccc4c3=O)C(=O)O2)cc1	-2	-5	-14	0	.	.
Cc1c(C(=O)Nc2ccc(F)cc2)cccc1[N+](=O)[O-]	0	-12	-6	0	.	.
O=[N+]([O-])c1c(Nc2ccc(Br)cc2F)ccc2nonc12	5.0*	8	16	0	0	-7
O=C(c1nc2sccn2c1CNCCc1cccnc1)N1CCCC1	12*	0	7	0	0	7
CCOC(=O)c1sc(NC(=O)C2CC2)nc1C	13*	-5	8	0	1	5
CN1C(C(=O)Nc2ccccn2)=C(O)c2ccccc2S1(=O)=O	-1	-4	-8	0	.	.
Cc1ccc(/C=N/n2c(C)n[nH]c2=S)o1	6.4*	-5	4	0	1	-2
O=C(Cn1ncn2nc(-c3cccs3)cc2c1=O)NC1CCN(Cc2ccccc2)CC1	13*	-4	-6	0	1	-6
Cc1ccccc1-n1c2nc(=O)[nH]c(=O)c-2cc2c(Cl)cccc21	8.3*	-4	8	0	1	7
COc1ccc(S(=O)(=O)NC(CC(=O)NC2CCCC(C)C2C)C(C)C)cc1 (stereo not drawn)	-1	17	-3	0	.	.
N#Cc1c(N)sc2c1CCN(Cc1ccccc1)C2	4	11	7	0	.	.
COc1ccc(CNc2ccnc3c(-c4cccc(C(=O)NCCN(C)C)c4)cnn23)cc1	-1	1	-52	0	.	.
SMILES	GPR151 activ	MITF inh	TEAD-YAP block	FBW7 activator	GPR151 confirm	GPR119 counter
CN1CCN(NC(=S)Nc2cccc(C(F)(F)F)c2)CC1	1	8	-8	1	.	.
CCCCOC(=O)C1=C(C)NC(=O)NC1c1cc2c(cc1Br)OCO2 (stereo not drawn)	5.1*	-6	9	0	1	9
CCN(C(=O)Cc1nc(-c2ccc(OC)cc2)no1)c1ccccc1C	8.9*	6	7	0	1	-6
COc1ccc(N2CCN(C(=O)c3ccco3)CC2)c([N+](=O)[O-])c1	0	12	-29	0	.	.
O=C(Nc1cc(C(F)(F)F)ccc1Cl)c1cc(S(=O)(=O)NCc2ccc3c(c2)OCO3)ccc1F	-1	10	11	0	.	.
COc1ccc(CN2C(=O)CC(C(=O)Nc3ccc(Cl)cc3)SC2=Nc2ccccc2)cc1 (stereo not drawn)	1	6	-16	-1	.	.
Cc1ccc(CSc2nc3[nH]ncc3c(=O)n2-c2cccc(C)c2)cc1	9.0*	4	-10	0	0	10
CC1=C(C(=O)N2CCN(Cc3ccc4c(c3)OCO4)CC2)C2(CCC(C)CC2)OC1=O (stereo not drawn)	6.5*	11	-2	0	0	-1
